Out of some 60,000 compounds screened, about 65 (0.1%) were called active. The sample as a whole holds a higher share of actives than the screen did. Values without a mark were called inactive. The call rests on the fitted dose curve; in most records, active means well fitted inhibition curve with a large enough effect; inconclusive means small, poorly fitted or top-dose-only effect; inactive means no such curve, though single readings can be large or run the other way.
biological target: Ubiquitin carboxyl-terminal hydrolase 2 (Homo sapiens) (UniProt O75604); assay: qHTS Assay for Inhibitors of Ubiquitin-specific Protease USP2a; conditions: USP2a enzymatic assay; Potency: qHTS inhibition; series mostly up to 38.3 µM; activity change, negative = inhibition: at the top concentration; further: nearly all actives have a fitted effect of over 60% in size
Description: NIH Molecular Libraries Screening Centers Network [MLSCN]
NIH Chemical Genomics Center [NCGC]
PI Name: Nicholson, Ben. Progenra Inc, Malvern, PA
Homeostasis of cellular proteins is maintained through a combination of synthesis and degradation. The pathway that accounts for the majority of protein degradation is the ubiquitin-proteasomal pathway. Ubiquitin (Ub) is highly conserved in all cells and the generation of a multi-Ub chain typically targets proteins for degradation by the proteasome. However, ubiquitination is highly reversible and dynamic. Deubiquitination, the reverse process, is catalyzed through the action of enzymes referred to as isopeptidases or deubiquitinating enzymes (DUBs). This group of enzymes is collectively responsible for maintaining adequate pools of free ubiquitin and regulating the ubiquitination status of cellular proteins. The class of DUBs referred to as the ubiquitin-specific proteases (USP) family functions endoproteolytically to cleave Ub chains from a wide range of protein substrates. USP2a deubiquitinates fatty acid synthase (FASN) which has recently been identified as an emerging oncology target. To identify inhibitors of USP2a a cell-free assay was employed.
The reporter enzyme chosen is phospholipase A2 (PLA2), which has an absolute requirement for a free amino terminus. Thus, fusion of a UBL to the N-terminus of PLA2 inactivates PLA2. When the UBL-PLA2 reporter enzyme is cleaved by USP2, the activated reporter can subsequently act on its substrate, which is the commercially available NBD C6-HPC (Invitrogen). Thus, this coupled assay gives a fluorescent read-out, which is generated through the cleavage of the PLA2 reporter enzyme. The assay, developed by Progenra, Inc. uses Ub-PLA2 and USP2a at near equal and low (nM) amounts and has been licensed for sale by LifeSensors, Inc. as the Ub-IsoPro1 kit.
NCGC Assay Protocol Summary:
The assay buffer, prepared fresh at the day of the assay, contains 20mM Tris-HCl pH 8.0, 2mM CaCl2, 2mM beta-Mercaptoethanol, 0.1% DMSO. 3ul of 40nM (20nM final) USP2 core, which is stored on ice, is dispensed into a medium-binding black solid Kalypsys 1,536 well plate using the Kalypsys dispenser. The assay plate is then pinned with 23nL compound with the Kalypsys pintool in columns 5-48. The controls are pinned as follows: column 1&2 two-fold dilutions of 2M NEM in duplicate; column 3 DMSO; column 4 2M NEM (final concentration 38.2mM). The assay plate is incubated at RT for 30min. Subsequently, 3uL of 40nM (20nM final) Ub-PLA2 and 40uM (20uM final) NBD C6-HPC (stored on ice and protected from light) were dispensed into the plate using the Kalypsys dispenser. Plates were read immediately (0 Hour) on an Envision (Perkin Elmer) plate reader using the following wavelengths Ex 460nm /Em 535nm. Then, the assay plates were incubated for 2.5 hours and read again on the Envision using the same settings
Data were normalized to the to AC100 inhibition (NEM). Concentration-response curves were fitted to the normalized data and the concentration-response curves were then classified based on curve quality (r2), response magnitude and degree of measured activity. The time zero reading was used to flag fluorescence artifacts.
Keywords: ubiquitination, deubiquitination, proteases, profluorescent, MLSMR, MLSCN, NIH Roadmap, qHTS, NCGC
Potency means the concentration at half of the fitted maximal effect.

Chain of Ubiquitin carboxyl-terminal hydrolase 2 (Homo sapiens) (O75604 whole entry, looked up): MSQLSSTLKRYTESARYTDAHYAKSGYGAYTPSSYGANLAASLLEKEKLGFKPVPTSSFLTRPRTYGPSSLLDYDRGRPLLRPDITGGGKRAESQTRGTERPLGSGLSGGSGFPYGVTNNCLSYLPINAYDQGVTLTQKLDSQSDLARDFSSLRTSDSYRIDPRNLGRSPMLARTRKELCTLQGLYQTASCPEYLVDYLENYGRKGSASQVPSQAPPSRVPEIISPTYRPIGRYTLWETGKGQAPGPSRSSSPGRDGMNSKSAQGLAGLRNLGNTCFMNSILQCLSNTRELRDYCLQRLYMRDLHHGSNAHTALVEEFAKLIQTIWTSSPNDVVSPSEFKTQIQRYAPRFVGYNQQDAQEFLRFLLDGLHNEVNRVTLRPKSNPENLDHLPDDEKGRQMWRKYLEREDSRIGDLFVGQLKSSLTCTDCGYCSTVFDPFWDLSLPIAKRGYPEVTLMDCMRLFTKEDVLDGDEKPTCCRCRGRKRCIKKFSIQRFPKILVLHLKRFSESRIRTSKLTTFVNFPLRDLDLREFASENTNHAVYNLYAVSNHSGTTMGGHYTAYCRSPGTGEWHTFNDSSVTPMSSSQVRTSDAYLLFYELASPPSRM

`Clc1ccc(C(c2ccc(Cl)cc2)n2cc[n+](C[C@@H](OCc3ccc(Cl)cc3Cl)c3ccc(Cl)cc3Cl)c2)cc1` was tested, and the Potency was 25.1 µM (active).

In order of rising “activity change, negative = inhibition” value:
1. COc1cc2c(cc1OC)[C@@H]1C(=O)c3ccc(O)c(CC=C(C)C)c3OC1CO2 (stereo not given in full)  -10.3%
2. C=CCSSCC=C  -4.04%
3. COC1CC(OC2CC[C@@]3(C=O)C4CC[C@]5(C)C(C6=CC(=O)OC6)CC[C@@]5(O)C4CC[C@]3(O)C2)OC(C)C1O (stereo not given in full)  0.885%
4. COc1ccc(C2Oc3c(I)c(OC)cc(OC)c3CC2O)cc1OC (stereo not given)  2.52%

Source: PubChem BioAssay AID927 (National Center for Advancing Translational Sciences (NCATS), 2007)
